Here are results for 1 sequence from article PMC7862700, “An all-to-all approach to the identification of sequence-specific readers for epigenetic DNA modifications on cytosine”.

Common to all, as to assay: DAPPL (digital affinity profiling via proximity ligation, sequencing); 10 mM Tris-HCl pH 7.5, 50 mM NaCl, 1 mM DTT, 4% glycerol, room temperature, 30 min; GST-TFs on glutathione beads, 16-mer random dsDNA library, 0.1% formaldehyde crosslink after washing; high values mean tight binding
Assay [1] concerns the target T1, FLI1 (Homo sapiens, UniProt Q01543 1-452).
T1 sequence: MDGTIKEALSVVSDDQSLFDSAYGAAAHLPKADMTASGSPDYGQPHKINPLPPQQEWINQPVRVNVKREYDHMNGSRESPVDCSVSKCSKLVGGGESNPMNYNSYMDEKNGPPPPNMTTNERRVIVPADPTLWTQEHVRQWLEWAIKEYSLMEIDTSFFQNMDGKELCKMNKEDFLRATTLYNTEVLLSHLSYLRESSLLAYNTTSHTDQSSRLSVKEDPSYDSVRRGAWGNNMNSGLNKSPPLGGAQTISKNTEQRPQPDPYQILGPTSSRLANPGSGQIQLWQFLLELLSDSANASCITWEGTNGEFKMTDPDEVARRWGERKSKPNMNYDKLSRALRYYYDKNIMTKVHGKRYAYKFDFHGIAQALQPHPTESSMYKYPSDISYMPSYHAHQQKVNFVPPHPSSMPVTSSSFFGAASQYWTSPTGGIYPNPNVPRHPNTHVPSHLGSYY
The following applies: protein: recombinant; tags: N-terminal GST; dsDNA, one strand shown. The essentials:
(§1)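 Binding signal is given per hexamer as its read frequency for a factor divided by its frequency in the tag-only sample. GST-fused human transcription factors were expressed in yeast, captured on glutathione beads, barcoded with DNA and pooled with that sample, then incubated with 200 nmole of a 16-mer random double-stranded DNA library in Tris/NaCl/DTT/glycerol buffer for 30 min at room temperature. The pools were then washed, crosslinked, proximity-ligated, amplified by PCR and sequenced on an Illumina NextSeq500.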

Assay [2] has as its target T2, ELK1 (Homo sapiens, UniProt P19419 1-428).
T2 sequence: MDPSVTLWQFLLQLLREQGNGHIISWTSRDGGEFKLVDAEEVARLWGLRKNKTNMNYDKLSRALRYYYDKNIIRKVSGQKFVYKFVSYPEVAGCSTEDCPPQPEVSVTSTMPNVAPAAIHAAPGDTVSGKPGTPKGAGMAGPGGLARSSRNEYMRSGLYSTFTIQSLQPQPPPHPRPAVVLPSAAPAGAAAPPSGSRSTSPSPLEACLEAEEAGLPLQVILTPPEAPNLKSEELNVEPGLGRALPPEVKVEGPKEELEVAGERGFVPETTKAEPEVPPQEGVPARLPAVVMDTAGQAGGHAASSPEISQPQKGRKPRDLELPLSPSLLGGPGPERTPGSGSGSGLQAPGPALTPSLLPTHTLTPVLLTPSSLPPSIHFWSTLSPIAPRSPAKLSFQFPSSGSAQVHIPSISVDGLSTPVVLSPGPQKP
The settings on record: protein: recombinant; tags: N-terminal GST; dsDNA, one strand shown. The essentials:
as §1

For assay [3], the target named is T3, GABPA (Homo sapiens, UniProt Q06546 1-454).
T3 sequence: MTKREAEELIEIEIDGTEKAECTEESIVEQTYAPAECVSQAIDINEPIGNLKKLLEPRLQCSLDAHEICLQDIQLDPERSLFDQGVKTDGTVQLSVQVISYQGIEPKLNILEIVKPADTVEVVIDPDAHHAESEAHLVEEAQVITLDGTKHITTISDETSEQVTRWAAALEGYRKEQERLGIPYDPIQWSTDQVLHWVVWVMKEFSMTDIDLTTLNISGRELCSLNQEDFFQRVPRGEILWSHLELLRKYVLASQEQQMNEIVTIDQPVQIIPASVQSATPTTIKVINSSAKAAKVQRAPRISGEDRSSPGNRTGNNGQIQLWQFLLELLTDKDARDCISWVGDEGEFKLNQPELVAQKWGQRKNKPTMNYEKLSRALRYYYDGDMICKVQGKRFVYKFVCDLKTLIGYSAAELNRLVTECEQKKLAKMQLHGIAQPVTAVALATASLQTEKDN
The following applies: protein: recombinant; tags: N-terminal GST; dsDNA, one strand shown. An outline of the steps:
as §1

The target of assay [4] is T4, ERG (Homo sapiens, UniProt P11308 1-479).
T4 sequence: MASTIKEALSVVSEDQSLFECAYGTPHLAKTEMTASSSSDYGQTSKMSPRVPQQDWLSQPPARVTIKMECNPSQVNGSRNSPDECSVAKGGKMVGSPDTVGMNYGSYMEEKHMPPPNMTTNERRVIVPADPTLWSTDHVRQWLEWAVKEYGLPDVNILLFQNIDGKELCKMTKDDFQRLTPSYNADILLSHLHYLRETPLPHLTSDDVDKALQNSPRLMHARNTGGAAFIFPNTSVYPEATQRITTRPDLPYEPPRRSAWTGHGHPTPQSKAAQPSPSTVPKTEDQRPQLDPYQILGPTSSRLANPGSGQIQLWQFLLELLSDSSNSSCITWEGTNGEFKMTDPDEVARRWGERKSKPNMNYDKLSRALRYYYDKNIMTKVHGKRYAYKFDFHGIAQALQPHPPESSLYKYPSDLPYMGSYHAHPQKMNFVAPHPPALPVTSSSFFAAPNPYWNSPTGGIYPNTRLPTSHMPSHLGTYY
The following applies: protein: recombinant; tags: N-terminal GST; dsDNA, one strand shown. An outline of the steps:
as §1

Assay [5] has as its target ELF1 (Homo sapiens, UniProt P32519 1-619). The following applies: protein: recombinant; tags: N-terminal GST; dsDNA, one strand shown. An outline of the steps:
as §1

Assay [6] deals with T5, EHF (Homo sapiens, UniProt Q9NZC4 1-300).
T5 sequence: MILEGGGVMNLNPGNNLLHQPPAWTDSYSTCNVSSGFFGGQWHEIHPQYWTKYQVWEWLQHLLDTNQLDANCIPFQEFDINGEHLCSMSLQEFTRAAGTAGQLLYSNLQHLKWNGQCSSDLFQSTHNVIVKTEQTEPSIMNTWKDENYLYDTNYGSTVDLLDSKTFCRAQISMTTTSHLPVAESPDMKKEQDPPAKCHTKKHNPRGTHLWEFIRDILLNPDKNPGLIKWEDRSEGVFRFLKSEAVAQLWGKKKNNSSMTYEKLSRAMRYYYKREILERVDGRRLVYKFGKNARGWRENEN
The following applies: protein: recombinant; tags: N-terminal GST; dsDNA, one strand shown. The essentials:
as §1

For assay [7], the target named is SPI1 (Homo sapiens, UniProt P17947 1-270). The settings on record: protein: recombinant; tags: N-terminal GST; dsDNA, one strand shown. The essentials: as §1
The target of assay [8] is SPIB (Homo sapiens, UniProt Q01892 1-262). The settings on record: protein: recombinant; tags: N-terminal GST; dsDNA, one strand shown. An outline of the steps:
as §1

In assay [9] the target is T6, ELK3 (Homo sapiens, UniProt P41970 1-407).
T6 sequence: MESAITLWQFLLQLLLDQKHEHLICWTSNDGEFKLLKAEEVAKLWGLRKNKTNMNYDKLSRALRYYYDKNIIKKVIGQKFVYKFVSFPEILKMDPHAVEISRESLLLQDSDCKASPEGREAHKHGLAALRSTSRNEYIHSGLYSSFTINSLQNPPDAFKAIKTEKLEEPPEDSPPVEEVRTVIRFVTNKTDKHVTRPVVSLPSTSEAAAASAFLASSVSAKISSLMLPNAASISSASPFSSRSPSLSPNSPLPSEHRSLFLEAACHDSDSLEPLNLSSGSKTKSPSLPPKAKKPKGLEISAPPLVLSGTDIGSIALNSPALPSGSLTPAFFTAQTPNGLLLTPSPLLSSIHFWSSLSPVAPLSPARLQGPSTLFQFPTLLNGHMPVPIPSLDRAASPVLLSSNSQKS
The following applies: protein: recombinant; tags: N-terminal GST; dsDNA, one strand shown. The essentials: as §1

Assay [10] addresses T7, FEV (Homo sapiens, UniProt Q99581 1-238).
T7 sequence: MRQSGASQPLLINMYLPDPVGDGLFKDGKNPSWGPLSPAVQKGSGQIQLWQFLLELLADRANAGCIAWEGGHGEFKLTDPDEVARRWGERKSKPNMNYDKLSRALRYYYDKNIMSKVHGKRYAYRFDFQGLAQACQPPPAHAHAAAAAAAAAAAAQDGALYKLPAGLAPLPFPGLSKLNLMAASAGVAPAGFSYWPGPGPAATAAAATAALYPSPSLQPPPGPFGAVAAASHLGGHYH
The following applies: protein: recombinant; tags: N-terminal GST; dsDNA, one strand shown. The essentials:
as §1

Assay [11] deals with ETV5 (Homo sapiens, UniProt P41161 1-510). The settings on record: protein: recombinant; tags: N-terminal GST; dsDNA, one strand shown. The essentials:
as §1

Assay [12] has as its target HSF1 (Homo sapiens, UniProt Q00613 1-529). The following applies: protein: recombinant; tags: N-terminal GST; chain copies: 3; dsDNA, one strand shown. The essentials: as §1
For assay [13], the target named is T8, SPIC (Homo sapiens, UniProt Q8N5J4 1-248).
T8 sequence: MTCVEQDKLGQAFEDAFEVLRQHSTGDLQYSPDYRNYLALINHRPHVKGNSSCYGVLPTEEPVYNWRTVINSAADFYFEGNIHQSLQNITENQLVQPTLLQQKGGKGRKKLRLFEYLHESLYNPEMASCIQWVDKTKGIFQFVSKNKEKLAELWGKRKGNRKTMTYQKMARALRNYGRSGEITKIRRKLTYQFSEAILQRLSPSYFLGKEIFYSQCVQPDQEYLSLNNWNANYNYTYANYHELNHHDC
The following applies: protein: recombinant; tags: N-terminal GST; dsDNA, one strand shown. An outline of the steps: as §1

The target of assay [14] is ELF4 (Homo sapiens, UniProt Q99607 1-663). The following applies: protein: recombinant; tags: N-terminal GST; dsDNA, one strand shown. The essentials:
as §1

Assay [15] has as its target T9, ELK4 (Homo sapiens, UniProt P28324-2 1-405).
T9 sequence: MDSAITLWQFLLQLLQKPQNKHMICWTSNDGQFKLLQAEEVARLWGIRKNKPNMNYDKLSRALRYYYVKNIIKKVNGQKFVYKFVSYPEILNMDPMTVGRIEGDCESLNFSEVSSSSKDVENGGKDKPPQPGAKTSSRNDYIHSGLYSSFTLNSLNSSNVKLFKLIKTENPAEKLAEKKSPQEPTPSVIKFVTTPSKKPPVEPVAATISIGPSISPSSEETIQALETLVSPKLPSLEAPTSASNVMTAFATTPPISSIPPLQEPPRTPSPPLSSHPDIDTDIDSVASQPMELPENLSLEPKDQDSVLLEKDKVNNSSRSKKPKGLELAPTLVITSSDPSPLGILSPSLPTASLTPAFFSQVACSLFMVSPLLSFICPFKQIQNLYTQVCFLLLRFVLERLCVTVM
The following applies: protein: recombinant; tags: N-terminal GST; dsDNA, one strand shown. An outline of the steps: as §1

The target in assay [16] is T10, ETV2 (Homo sapiens, UniProt O00321 1-342).
T10 sequence: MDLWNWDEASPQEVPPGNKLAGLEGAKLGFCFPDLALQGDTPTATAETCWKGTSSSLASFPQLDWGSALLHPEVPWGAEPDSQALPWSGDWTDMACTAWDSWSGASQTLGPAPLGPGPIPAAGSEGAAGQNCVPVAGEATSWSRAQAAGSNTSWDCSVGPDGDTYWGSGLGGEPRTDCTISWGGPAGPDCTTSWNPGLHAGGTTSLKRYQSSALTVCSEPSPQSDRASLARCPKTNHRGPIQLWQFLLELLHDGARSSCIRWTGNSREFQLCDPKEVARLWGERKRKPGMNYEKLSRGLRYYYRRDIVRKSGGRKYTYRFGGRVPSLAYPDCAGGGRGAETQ
The following applies: protein: recombinant; tags: N-terminal GST; dsDNA, one strand shown. The essentials: as §1

For assay [17], the target named is T11, ELF3 (Homo sapiens, UniProt P78545 1-371).
T11 sequence: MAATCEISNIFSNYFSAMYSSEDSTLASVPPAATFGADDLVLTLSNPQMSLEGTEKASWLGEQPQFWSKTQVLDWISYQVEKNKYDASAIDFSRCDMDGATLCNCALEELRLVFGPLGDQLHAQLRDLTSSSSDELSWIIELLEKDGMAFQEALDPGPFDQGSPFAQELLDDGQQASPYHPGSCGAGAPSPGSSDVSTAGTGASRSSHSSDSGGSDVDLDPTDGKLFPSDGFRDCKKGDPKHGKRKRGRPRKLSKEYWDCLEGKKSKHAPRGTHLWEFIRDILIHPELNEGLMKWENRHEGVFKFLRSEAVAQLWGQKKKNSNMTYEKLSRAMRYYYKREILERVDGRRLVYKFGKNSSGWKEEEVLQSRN
The following applies: protein: recombinant; tags: N-terminal GST; dsDNA, one strand shown. An outline of the steps:
as §1

In assay [18] the target is CRX (Homo sapiens, UniProt O43186 1-299). The following applies: protein: recombinant; tags: N-terminal GST; dsDNA, one strand shown. An outline of the steps:
as §1

Assay [19] deals with ETV1 (Homo sapiens, UniProt P50549 1-477). The settings on record: protein: recombinant; tags: N-terminal GST; dsDNA, one strand shown. An outline of the steps:
as §1

Chain of HSF1 (Q00613 whole entry): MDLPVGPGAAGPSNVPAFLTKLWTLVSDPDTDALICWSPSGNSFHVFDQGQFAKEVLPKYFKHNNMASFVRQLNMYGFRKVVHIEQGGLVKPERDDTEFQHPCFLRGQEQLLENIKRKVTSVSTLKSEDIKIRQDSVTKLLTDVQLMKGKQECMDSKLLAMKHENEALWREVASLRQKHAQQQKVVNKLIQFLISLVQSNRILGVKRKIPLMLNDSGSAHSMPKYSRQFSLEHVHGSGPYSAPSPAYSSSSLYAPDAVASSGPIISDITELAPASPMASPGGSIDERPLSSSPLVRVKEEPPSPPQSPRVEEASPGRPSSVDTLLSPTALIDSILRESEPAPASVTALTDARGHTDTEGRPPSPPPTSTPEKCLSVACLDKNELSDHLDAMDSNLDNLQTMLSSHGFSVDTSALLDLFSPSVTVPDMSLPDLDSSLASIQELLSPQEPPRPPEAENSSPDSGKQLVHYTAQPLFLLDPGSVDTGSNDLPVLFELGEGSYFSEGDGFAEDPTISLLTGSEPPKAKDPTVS
Chain of ETV5 (P41161 whole entry): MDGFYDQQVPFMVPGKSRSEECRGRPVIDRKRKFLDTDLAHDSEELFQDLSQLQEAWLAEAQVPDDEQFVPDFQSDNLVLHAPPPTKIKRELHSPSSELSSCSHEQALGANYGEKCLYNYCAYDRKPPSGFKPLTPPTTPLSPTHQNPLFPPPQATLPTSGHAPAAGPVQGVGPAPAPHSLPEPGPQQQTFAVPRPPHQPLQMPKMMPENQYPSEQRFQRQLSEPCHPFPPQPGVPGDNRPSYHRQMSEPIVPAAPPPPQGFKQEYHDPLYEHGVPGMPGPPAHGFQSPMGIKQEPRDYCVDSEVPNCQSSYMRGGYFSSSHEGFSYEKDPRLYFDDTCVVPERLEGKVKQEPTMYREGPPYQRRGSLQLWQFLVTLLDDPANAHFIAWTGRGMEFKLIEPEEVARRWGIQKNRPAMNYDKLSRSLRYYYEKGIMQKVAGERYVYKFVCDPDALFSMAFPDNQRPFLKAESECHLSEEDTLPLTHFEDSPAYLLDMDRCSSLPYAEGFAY
Chain of SPIB (Q01892 whole entry): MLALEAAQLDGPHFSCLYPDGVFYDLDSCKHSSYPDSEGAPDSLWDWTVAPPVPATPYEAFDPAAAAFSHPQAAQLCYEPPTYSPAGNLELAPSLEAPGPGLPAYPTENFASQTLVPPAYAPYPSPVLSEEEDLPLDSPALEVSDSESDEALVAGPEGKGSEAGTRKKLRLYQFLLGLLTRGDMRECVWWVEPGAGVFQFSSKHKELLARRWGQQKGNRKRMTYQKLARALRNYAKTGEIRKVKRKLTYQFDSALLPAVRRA
Chain of ELF4 (Q99607 whole entry): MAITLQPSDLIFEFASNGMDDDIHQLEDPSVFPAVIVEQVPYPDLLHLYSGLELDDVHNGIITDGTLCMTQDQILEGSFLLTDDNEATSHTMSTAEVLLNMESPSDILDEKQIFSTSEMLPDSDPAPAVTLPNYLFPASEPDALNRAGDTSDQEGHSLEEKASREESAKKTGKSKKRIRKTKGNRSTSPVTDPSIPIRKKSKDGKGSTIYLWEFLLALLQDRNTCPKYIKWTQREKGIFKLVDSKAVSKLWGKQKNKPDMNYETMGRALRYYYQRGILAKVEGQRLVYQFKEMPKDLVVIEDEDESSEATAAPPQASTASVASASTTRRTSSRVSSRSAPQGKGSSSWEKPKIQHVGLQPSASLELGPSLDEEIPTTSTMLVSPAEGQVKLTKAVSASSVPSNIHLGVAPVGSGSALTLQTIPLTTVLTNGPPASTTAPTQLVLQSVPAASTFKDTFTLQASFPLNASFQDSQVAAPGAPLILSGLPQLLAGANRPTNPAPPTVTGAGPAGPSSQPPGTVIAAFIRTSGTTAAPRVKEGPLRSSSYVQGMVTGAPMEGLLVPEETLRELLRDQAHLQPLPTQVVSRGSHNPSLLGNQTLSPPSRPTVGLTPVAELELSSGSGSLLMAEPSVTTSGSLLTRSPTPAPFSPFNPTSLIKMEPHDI
Chain of ELF1 (P32519 whole entry): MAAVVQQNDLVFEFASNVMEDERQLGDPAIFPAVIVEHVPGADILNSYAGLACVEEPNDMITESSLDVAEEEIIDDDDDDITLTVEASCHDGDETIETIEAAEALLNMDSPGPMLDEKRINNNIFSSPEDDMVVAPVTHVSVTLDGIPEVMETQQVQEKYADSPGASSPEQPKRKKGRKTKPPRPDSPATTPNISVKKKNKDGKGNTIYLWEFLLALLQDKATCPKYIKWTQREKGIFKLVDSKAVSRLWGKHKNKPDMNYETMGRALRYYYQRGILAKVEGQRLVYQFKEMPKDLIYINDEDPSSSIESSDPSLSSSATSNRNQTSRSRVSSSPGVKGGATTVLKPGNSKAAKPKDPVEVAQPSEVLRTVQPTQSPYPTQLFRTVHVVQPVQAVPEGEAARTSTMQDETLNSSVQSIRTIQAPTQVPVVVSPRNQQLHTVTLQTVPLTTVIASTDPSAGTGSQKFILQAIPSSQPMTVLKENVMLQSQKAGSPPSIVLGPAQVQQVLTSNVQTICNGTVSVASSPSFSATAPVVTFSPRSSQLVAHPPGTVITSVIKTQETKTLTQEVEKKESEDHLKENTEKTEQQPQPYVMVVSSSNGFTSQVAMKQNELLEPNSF
Chain of ETV1 (P50549 whole entry): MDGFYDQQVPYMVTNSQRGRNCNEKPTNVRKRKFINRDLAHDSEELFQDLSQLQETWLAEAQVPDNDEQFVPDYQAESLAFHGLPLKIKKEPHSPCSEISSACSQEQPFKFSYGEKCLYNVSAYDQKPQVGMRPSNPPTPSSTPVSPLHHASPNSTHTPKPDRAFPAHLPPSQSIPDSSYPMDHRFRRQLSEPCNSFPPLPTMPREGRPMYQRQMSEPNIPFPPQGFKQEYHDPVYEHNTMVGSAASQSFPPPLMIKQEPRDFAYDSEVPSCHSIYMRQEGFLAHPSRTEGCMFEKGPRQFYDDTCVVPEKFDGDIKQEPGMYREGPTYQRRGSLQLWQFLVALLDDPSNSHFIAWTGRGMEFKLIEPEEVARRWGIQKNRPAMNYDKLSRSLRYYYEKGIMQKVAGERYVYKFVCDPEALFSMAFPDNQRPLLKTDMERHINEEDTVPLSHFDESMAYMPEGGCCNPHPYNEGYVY
Chain of CRX (O43186 whole entry): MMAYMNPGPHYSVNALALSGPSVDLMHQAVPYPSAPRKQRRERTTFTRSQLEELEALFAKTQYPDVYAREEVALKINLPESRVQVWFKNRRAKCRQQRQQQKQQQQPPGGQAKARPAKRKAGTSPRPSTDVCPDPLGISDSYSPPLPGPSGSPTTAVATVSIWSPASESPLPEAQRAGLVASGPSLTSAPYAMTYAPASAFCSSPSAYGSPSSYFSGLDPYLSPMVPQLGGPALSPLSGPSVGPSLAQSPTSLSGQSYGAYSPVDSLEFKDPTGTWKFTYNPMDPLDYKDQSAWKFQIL

In the case of ATGGGT, the binding signal in assay [1] was 1.39 fold enrichment (6-mer frequency, TF over GST control); in assay [2], 1.37 fold enrichment (6-mer frequency, TF over GST control); in [3], 1.28 fold enrichment (6-mer frequency, TF over GST control); in assay [4] it was 1.43 fold enrichment (6-mer frequency, TF over GST control); in assay [5], 1.3 fold enrichment (6-mer frequency, TF over GST control); in assay [6], 1.46 fold enrichment (6-mer frequency, TF over GST control). For the same sequence, the binding signal in [7] is 1.21 fold enrichment (6-mer frequency, TF over GST control); in [8], 1.29 fold enrichment (6-mer frequency, TF over GST control); in assay [9], 1.44 fold enrichment (6-mer frequency, TF over GST control); in assay [10], 1.28 fold enrichment (6-mer frequency, TF over GST control); in assay [11], 1.5 fold enrichment (6-mer frequency, TF over GST control); in assay [12] it was 1.08 fold enrichment (6-mer frequency, TF over GST control). Besides, the binding signal in [13] was 1.36 fold enrichment (6-mer frequency, TF over GST control); in [14], 1.35 fold enrichment (6-mer frequency, TF over GST control); in assay [15] it was 1.33 fold enrichment (6-mer frequency, TF over GST control); in [16] it was 1.36 fold enrichment (6-mer frequency, TF over GST control); in assay [17], 1.31 fold enrichment (6-mer frequency, TF over GST control); in assay [18] it was 1.11 fold enrichment (6-mer frequency, TF over GST control). For the same sequence, the binding signal in [19] is 1.21 fold enrichment (6-mer frequency, TF over GST control).
